Compound activity (PubChem)
PP1 counter – blocks human PP1-alpha phosphatase, a PP5 counter-screen; purified PP1alpha, OMFP fluorescence; AID 2235; inhibition, % at 6.7 µM; P62136; 320,000 tested, 0.9% active;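 active means inhibition above the mean inhibition of all tested compounds plus 3 SD, computed separately for each screening campaign, cut at about 15% in these data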
pPAFAH inh – pPAFAH (human) enzyme inhibition. Q13093. recombinant pPAFAH, FP-rhodamine probe fluorescence polarization. inhibition, % at 3.39 µM. 330,000 tested, 1.5% active;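 active means inhibition above the mean inhibition across the screen plus 3 SD, cut at about 25% in these data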;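 further: inhibitors block binding of the rhodamine activity-based probe so polarization drops; 0% = enzyme with DMSO and 100% = wells lacking pPAFAH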
Target sequence (Q13093 whole entry, looked up): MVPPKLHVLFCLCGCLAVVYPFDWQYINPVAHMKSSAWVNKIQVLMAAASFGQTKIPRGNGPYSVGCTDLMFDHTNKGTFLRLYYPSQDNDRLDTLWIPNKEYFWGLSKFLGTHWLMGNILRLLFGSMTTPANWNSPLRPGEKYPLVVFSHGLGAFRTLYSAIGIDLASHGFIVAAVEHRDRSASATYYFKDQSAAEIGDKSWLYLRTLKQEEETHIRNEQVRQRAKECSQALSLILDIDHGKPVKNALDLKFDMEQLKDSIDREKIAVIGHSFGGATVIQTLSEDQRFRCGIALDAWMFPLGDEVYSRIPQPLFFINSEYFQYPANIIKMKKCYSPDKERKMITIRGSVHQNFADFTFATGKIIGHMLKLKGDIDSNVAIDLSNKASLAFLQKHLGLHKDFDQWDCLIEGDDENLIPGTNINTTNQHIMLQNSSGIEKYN
PAFAH1B2 FP inh – inhibitors of human PAFAH1B2; recombinant PAFAH1B2, FP-rhodamine activity probe, fluorescence polarization; inhibition, % at 3.39 µM; 340,000 tested, 1.2% active; AID 492953;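 active means inhibition above the mean of all tested compounds plus 3 SD, cut at about 24% in these data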;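 further: 0% = enzyme with DMSO and 100% = wells lacking PAFAH1B2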
PAFAH1B3 FP inh – inhibitors of human PAFAH1B3 | Q15102 | recombinant PAFAH1B3, FP-rhodamine probe, fluorescence polarization | inhibition, % at 3.39 µM | 340,000 tested, 0.28% active | AID 492972;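 active means inhibition above the screen-wide average of all tested compounds plus 3 SD, cut at about 25% in these data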;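 further: 0% = enzyme with DMSO only and 100% = wells lacking PAFAH1B3 protein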
Target sequence (Q15102 whole entry, looked up): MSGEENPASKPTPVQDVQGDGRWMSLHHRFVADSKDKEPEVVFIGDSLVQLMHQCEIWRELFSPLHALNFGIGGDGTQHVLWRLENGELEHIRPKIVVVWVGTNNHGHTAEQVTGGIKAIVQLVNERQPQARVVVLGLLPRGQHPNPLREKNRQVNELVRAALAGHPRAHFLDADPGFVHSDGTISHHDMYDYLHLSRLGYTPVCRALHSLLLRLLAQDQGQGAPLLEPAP
PAFAH2 inh – inhibitors of human PAFAH2; 340,000 tested, 0.99% active; recombinant PAFAH2, FP-rhodamine activity probe, fluorescence polarization; inhibition, % at 3.39 µM;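 active means inhibition above the mean over all tested compounds plus 3 SD, cut at about 30% in these data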;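 further: inhibitors block probe labeling of enzyme so polarization drops; 0% = enzyme with DMSO and 100% = wells lacking PAFAH2 protein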
PP5 primary – PP5 (human) phosphatase inhibition | 320,000 tested, 0.18% active | inhibition, % at 6.7 µM | purified PP5c, OMFP substrate fluorescence | P53041;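 active means inhibition above the campaign's mean inhibition across all tested compounds plus 3 SD, cut at about 9.5% in these data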;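 further: 0% = DMSO only and 100% = 100 µM cantharidin control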
PAFAH2 FP conf – confirmation of human PAFAH2 inhibitors; AID 493030; recombinant PAFAH2, FP-rhodamine activity probe, fluorescence polarization; 2,300 tested, 65% active; shares compounds with PAFAH2 inh; inhibition, % at 3.39 µM;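 active means mean inhibition over three repeats above a set limit taken from the earlier primary screen, cut at about 30% in these data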;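 further: inhibitor blocks binding of rhodamine activity probe so polarization falls; 0% = enzyme with DMSO and 100% = wells lacking PAFAH2 protein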
* = called active by the depositor; x = not tested or not shown. Sampled rows, rich in hits. Any-hit rate of the full collection: about 3.4%.

SMILES	PP1 counter	pPAFAH inh	PAFAH1B2 FP inh	PAFAH1B3 FP inh	PAFAH2 inh	PP5 primary	PAFAH2 FP conf
Cc1cccn2c(=O)c3cc(S(=O)(=O)c4ccccc4)c(=N)n(Cc4cccnc4)c3nc12	6.1	3.5	5.5	10.1	37.9*	5.3	32.6*
O=C(NCc1cccnc1)c1ccc(S(=O)(=O)Nc2ccccc2)cc1	-1.3	24.4	3.6	5.5	2.1	-2.1	x
COc1ccc(Oc2nc(-c3ccccn3)nc3ccccc23)cc1	15.0	1.5	x	x	x	-1.5	x
COc1ccccc1/C=C/C(=O)OCC(=O)Nc1ccc(Cl)cn1	4.5	23.6	3.1	4.5	83.0*	2.7	79.0*
COc1ccc2oc(C(=O)OCC(=O)NC(C)(C#N)C3CC3)c(C)c2c1 (stereo unspecified)	-3.8	11.7	3.3	7.5	46.6*	1.4	40.6*
CCOc1ncccc1C(=O)OCC(=O)Nc1cc(S(=O)(=O)N(CC)CC)ccc1C	-1.8	19.2	-1.2	4.4	64.9*	2.0	49.4*
COc1ccc(Cl)cc1C(=O)NNC(=O)c1cccs1	x	-7.3	3.2	5.6	-4.9	x	x
Cc1cc(C(=O)OCC(=O)NCc2ccc(Cl)cc2Cl)c(C)o1	-2.2	3.3	6.9	9.9	36.9*	2.0	29.0
COC(=O)N/N=C/c1cc(N=Nc2ccccc2)ccc1O	-4.0	10.7	6.3	7.5	8.3	0.7	x
CN(C(=O)c1ccc2c(c1)OCCO2)c1c(N)n(Cc2ccccc2)c(=O)[nH]c1=O	-8.3	11.0	3.5	-0.6	2.9	-2.3	x
COC(=O)Cn1cnc2c(Cl)nc(F)nc21	x	0.9	-0.5	0.0	-5.4	x	x
Cc1ccc(O)c(C=Nc2cc(C)ccc2O)c1	4.6	15.5	0.8	11.1	2.0	1.3	x
Cc1ccc(C(=O)c2ccccc2C(=O)OCC(=O)NC(C)(C)C)cc1	0.2	1.2	0.1	8.6	61.7*	0.7	50.7*
Cc1ccc(NC(=O)COC(=O)c2ccc(CN3CCCC3=O)cc2)c(Cl)c1	-5.8	10.4	2.6	-0.1	69.1*	0.4	71.2*
COc1ccc(C(=O)OCc2nnc(-c3ccccc3)o2)cc1S(=O)(=O)N1CCOCC1	3.5	-4.4	0.0	0.3	78.9*	0.7	70.6*
CCOc1ccc(C(=O)OCc2nnc(-c3cccs3)o2)cc1OC	-3.1	-3.5	-0.2	8.6	84.6*	1.9	79.3*
COc1cccc(C(=O)OCC(=O)NCCNC(=O)COC(=O)c2cccc(OC)c2OC)c1OC	-3.5	3.1	-4.6	5.9	-2.6	0.9	x
COc1ccc(C(=O)O/N=C(/c2ccccc2)c2ccncc2)cc1	0.4	5.0	-2.4	2.8	78.0*	-1.0	70.6*
COc1cc(Cl)c(NS(=O)(=O)c2ccc(-c3ccc(=O)[nH]n3)o2)c(OC)c1	-3.0	4.6	0.2	-1.5	32.1*	-1.9	1.1
O=C(COC(=O)/C=C/c1ccccc1Cl)NC1CCCCCC1	-2.5	20.7	-0.9	6.3	71.7*	-0.1	74.5*
COc1cccc(COC(=O)CCNC(=O)c2ccc(Cl)cc2)c1OC	-0.5	-0.2	10.3	3.1	6.3	2.3	x
COc1ccc(-c2cc(C(=O)O)c3c(C)nn(-c4ccccn4)c3n2)cc1	-1.5	-0.2	x	x	x	0.1	x
O=c1oc(-c2cccc(S(=O)(=O)N3CCOCC3)c2)nc2ccccc12	-4.3	0.0	-0.6	-0.8	60.9*	0.0	54.9*
COC(=O)c1ccccc1S(=O)(=O)NNC(=O)Nc1ccccc1	-1.5	1.4	-0.6	-2.0	34.4*	2.5	17.8
Cc1ccc(S(=O)(=O)Nc2ccc(Br)cc2C(NCC(=O)O)c2ccccc2)cc1 (stereo unspecified)	15.1	10.4	21.1	4.2	1.6	0.9	x
SMILES	PP1 counter	pPAFAH inh	PAFAH1B2 FP inh	PAFAH1B3 FP inh	PAFAH2 inh	PP5 primary	PAFAH2 FP conf
CCN(c1cccc(C)c1)S(=O)(=O)c1ccc(-c2ccc(=O)[nH]n2)o1	4.1	-2.0	0.7	-0.1	1.3	-0.9	x
O=C(COC(=O)/C=C/c1ccccc1)NC1CCCC1	x	9.4	6.1	7.1	84.4*	x	74.2*
CCC1CN(C(=O)NCc2ccc(C)cc2)c2cc(C)ccc2O1 (stereo unspecified)	x	x	-5.0	5.6	-4.1	x	x
Cc1nn(Cc2ccccc2)c(Cl)c1C(=O)OCc1nnc(-c2ccccc2)o1	5.0	6.8	3.5	6.4	31.6*	2.5	22.9
Cc1ccc(S(=O)(=O)NCCc2ccncc2)cc1[N+](=O)[O-]	-3.9	6.7	1.7	2.6	-2.2	-0.2	x
CN(C)C(CNC(=O)CNC(=O)c1ccc2ccccc2c1)c1ccccc1 (stereo unspecified)	-1.5	5.0	-5.0	8.4	-4.9	3.1	x
Cc1ccc(C(=O)OCC(=O)NCc2cccs2)cc1S(=O)(=O)N1CCOCC1	0.4	13.7	-1.4	2.2	48.6*	0.3	38.4*
CCOc1ccc2ccccc2c1/C=N/NC(=O)c1cc(C)[nH]n1	1.2	1.4	0.7	-4.3	48.6*	0.4	15.3
O=c1[nH]c(=S)[nH]c2c1CN(Cc1ccc(F)cc1)CC2	5.0	0.7	-0.1	-5.0	1.7	-4.9	x
O=C(CCSc1ccccc1)NC1CCCC1	-3.6	0.6	8.7	4.9	-7.0	-0.3	x
Cc1ccsc1C(=O)OCC(=O)NCCCc1ccccc1	-2.4	13.1	11.1	-0.6	29.8*	-1.1	12.6
O=C(COC(=O)c1ccc2c(c1[N+](=O)[O-])C(=O)c1ccccc1C2=O)NC1CC1	-4.0	-4.4	12.1	17.9	35.8*	-3.3	24.1
Cc1ccccc1NC(=O)COC(=O)CC1CCCC1	x	x	4.1	-0.6	43.2*	x	29.0
CCC(=O)N1CCN(c2nc3ccccc3s2)CC1	-3.7	5.0	6.4	-3.0	-3.8	2.7	x
COc1ccccc1/C=C/C(=O)OCC(=O)N1CCc2ccccc21	6.6	0.9	2.2	4.9	77.5*	5.6	70.6*
Cc1ccc(C(=O)OCC(=O)NCc2cccs2)s1	x	x	1.9	0.7	65.1*	x	56.7*
O=C(COC(=O)c1ccccc1)NCc1cccs1	-2.6	8.9	0.1	13.1	36.4*	0.1	20.0
CCOc1ccccc1C(=O)OCC(=O)Nc1ccc(N2CCCCC2)cc1	7.3	22.1	4.3	-4.5	36.2*	-4.6	28.1
CCOC(=O)c1ccc(NC(C)=O)c([N+](=O)[O-])c1	-1.3	4.0	4.3	2.4	3.5	-0.3	x
